The values that follow come from PubChem BioAssay AID687014 (The Scripps Research Institute Molecular Screening Center, 2013).

Hit rate of the full screen: of about 370,000 compounds, about 6,800 (1.8%) were called active. The sample as a whole holds a higher share of actives than the screen did. Unmarked numbers belong to inactive results.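 Rule for the calls: active = activation above a cutoff set at the mean of all screened compounds plus 3 SD (cut at about 10% in these data); inactive = the rest.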

The test system of the assay is Nuclear hormone receptor DAF-12 (Heterodera glycines), GAL4 fusion. In words: hgDAF-12 GAL4 fusion reporter activation – cell-based, luminescence, HEK293, UAS-luciferase, primary screen (AID 687014).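 Note: 0% = DMSO wells and 100% = sodium butyrate wells.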 The settings on record: HEK293 GAL4-hgDAF12 UAS-luciferase reporter, agonist luminescence; at 6.8 µM; hits give high values; normalized to butyrate control.
In the case of `Clc1ccc(-c2cc(-c3ccccn3)on2)c(Cl)c1`, the activation is 11.2% (active).

Regarding `O=c1c2ccccc2nc2n1C(CSc1ccc(Cl)cc1)CN2` (stereo not drawn), the activation was -1.24%.

Consider `O=C(CN1CCSCC1)N/N=C/c1ccc(Cl)cc1`, for which the activation was -0.9%.

With `Cc1cc(OCc2cc(C(=O)NCc3cc(C(C)C)no3)no2)cc(C)c1Cl`, the activation is 15.1% (active).

Take `O=C(CCc1nnc(CCCCc2ccccc2)o1)NC(c1cccnc1)C(F)(F)F` (stereo not drawn): the activation was 1.64%.

On to `CCOC(=O)CC(NC(=O)C1c2ccccc2Oc2ccccc21)c1ccc(C)cc1` (stereo not drawn), for which the activation was -2.51%.

Consider `COc1ccc(N2CCN(CCNS(=O)(=O)c3ccc(C(C)(C)C)cc3)CC2)cc1`, for which the activation was 0.34%.

Turning to `O=C(CCCCCN1C(=O)C2C3C=CC(C3)C2C1=O)Nc1ccccn1` (stereo not drawn), the activation was 2.03%.

With `CCCN(C(=O)CSc1nnc(N)s1)c1c(N)n(Cc2ccccc2)c(=O)[nH]c1=O`, the activation is -3.79%.

As to `COC(=O)c1cc(S(=O)(=O)N2CCN(c3ccccc3C)CC2)cn1C`, the activation is -4.6%.

`Cc1ccnc(N2C(=O)c3ccc([N+](=O)[O-])cc3C2=O)c1`: the activation was 0.65%.

For the compound `COc1cccc(CC(=O)N2CCN(C(=O)C(=O)c3cccc(C(F)(F)F)c3)CC2)c1`, the activation is -0.52%.

As to `COC(=O)c1sc(NC(=O)COC(=O)C2CCC2)c(C(=O)OC)c1C`, the activation was 0.97%.

With `CC1CCCC(C)N1C(=O)CSc1nnnn1C1CCCC1` (stereo not drawn), the activation was 3.93%.

Take `N[C@@H](Cc1ccccc1)C(=O)N1CCOCC1`: the activation was 0.96%.

As for `COC(=O)C1=C(C)N(Cc2ccc(C(F)(F)F)cc2)C(=NCc2ccc(C(F)(F)F)cc2)NC1c1cccc(Cl)c1` (stereo not drawn), the activation was 6.59%.

Take `COC(=O)[C@]1(Cc2ccccc2)NC=C(C(=O)c2ccccc2)[C@@H]1c1cccc(OC)c1`: the activation was 1.41%.

For the compound `COc1ccc(C=C2CCC3C(CCCC34OCCO4)C2=O)cc1` (stereo not drawn), the activation was 2.78%.

For the compound `CCOc1ccc(S(=O)(=O)NCC2CCCO2)cc1` (stereo not drawn), the activation is -0.13%.

In the case of `O=C(CCc1ccccc1)Nc1ncc([N+](=O)[O-])s1`, the activation was 11.2% (active).

As for `Cn1cc([N+](=O)[O-])c(C(=O)Nc2ccc3c(c2)OCCO3)n1`, the activation was 5.47%.

As for `CSCCC(NC(=O)c1ccco1)C(=O)Nc1cc(C)ccn1` (stereo not drawn), the activation is 11.9% (active).

As for `Cn1ncc(Br)c1C(=O)NC1CCCC1`, the activation is 2.19%.

Consider `COc1ccc(-c2csc(Nc3ccccn3)n2)cc1`, for which the activation is 16.9% (active).

For `COC(=O)c1ccc(NC(=S)NN2CCOCC2)cc1`, the activation is 10.6% (active).

Regarding `Clc1ccc(C(Cn2ccnc2)OCc2ccsc2Cl)c(Cl)c1` (stereo not drawn), the activation is -0.6%.

Regarding `O=C(CSCc1ccccc1)N1CCc2ccccc21`, the activation was 17.5% (active).

`Nn1c(SCC(=O)Nc2cccc3ccccc23)nnc1-c1cc(-c2ccc(F)cc2)n[nH]1`: the activation was -2.56%.

In the case of `O=C(N/N=C/c1ccoc1)c1ccc(Cl)cc1Cl`, the activation is 5.04%.

Turning to `Cn1cc(S(=O)(=O)NC(c2ccccc2)c2ccccc2)c(=O)n(C)c1=O`, the activation was -1.46%.

Take `COC(=O)Cc1nnn2c1[C@H](C)[C@H](c1ccccc1[N+](=O)[O-])OCC2`: the activation is -0.34%.

`CCOC(=O)c1ccc2c(c1)nc(C)n2CC`: the activation is 12.8% (active).

For the compound `C=CCN=C1NC(c2cccc(C(F)(F)F)c2)C(C(=O)OC)=C(C)N1C` (stereo not drawn), the activation was 1.38%.

Regarding `Cc1cc(NC(=O)c2ccco2)c(=O)n(Cc2c(F)cccc2Cl)c1`, the activation was -0.15%.

For the compound `Cc1cc2nc(-c3ccc(NC(=O)c4cccnc4)cc3)oc2cc1C`, the activation is 10.8% (active).

On to `O=C(COC(=O)c1ccco1)NCc1ccc(Cl)cc1`, for which the activation is 10.8% (active).

`CC(C)CSc1nnc(-c2cccnc2)n1Cc1ccccc1`: the activation is 0.98%.

Turning to `CC(=O)Nc1ccc(-c2nc3ccccc3o2)cc1`, the activation was 14.1% (active).

With `CC(C)(C)NC(=O)C(c1cccnc1)N(C(=O)c1cnco1)c1ccc(C(C)(C)C)cc1` (stereo not drawn), the activation was -4.87%.

As to `Cc1ccc(Cn2cc(CN3[C@@H](C)COc4cc(Br)ccc4S3(=O)=O)nn2)cc1`, the activation is -0.49%.

For the compound `CC(C)C[C@H](NC(=O)C1CC(=O)N(c2ccc3c(c2)OCCO3)C1)C(=O)NC1CCCC1` (stereo partly drawn), the activation was -2.12%.

In the case of `COc1ccc(Cn2ccc3ccc(-c4ccc5ccn(Cc6ccccc6C)c5c4)cc32)cc1`, the activation was 8.22%.

As to `COc1ccc(-n2c(SCC(=O)Nc3ccc4cn[nH]c4c3)nnc2-c2cccnc2)cc1`, the activation was -0.21%.

Consider `C/C(=N/O)c1ccc(N2C(=O)C3C4C=CC(C3C2=O)C2C3C(=O)N(c5ccc(/C(C)=N/O)cc5)C(=O)C3C42)cc1` (stereo not drawn), for which the activation was -2.43%.

`Cc1csc2nc(COC(=O)c3cccc(N(C)C)c3)cc(=O)n12`: the activation was 1.98%.

Turning to `N#CC1(Nc2ccc3c4c(cccc24)CC3)CCCCC1`, the activation is -2.54%.

Consider `COc1ccc(/C(N)=N/OC(=O)Cc2ccccc2)cc1`, for which the activation was 11.7% (active).

As for `Cc1cc(NS(=O)(=O)c2ccc(NC(=O)CSc3nnc(-c4ccc(C(C)(C)C)cc4)n3Cc3ccco3)cc2)nc(C)n1`, the activation is 0.44%.

For `CS(=O)(=O)N(CC(=O)N1CCOCC1)c1ccc2c3c(cccc13)CC2`, the activation was 0.28%.

On to `CC(C)n1c(=O)[nH]c2cc(C(=O)Nc3ccccc3)ccc21`, for which the activation was 13.3% (active).

`O=C(CCl)NC1CCCCN(Cc2cccc(C(F)(F)F)c2)C1=O` (stereo not drawn): the activation is -7.36%.

For `c1csc(-c2nnc(SCc3nc4ccccc4[nH]3)o2)c1`, the activation is -0.48%.

For the compound `CN(C)c1ccc(NC(=O)c2ccncc2)c2ccccc12`, the activation was -2.36%.

As to `CCCC1CCC2(CCCN2CCOC(=O)NCc2ccccc2)CC1` (stereo not drawn), the activation is -0.9%.

For `c1ccc2c(c1)nnn2-c1ccncc1`, the activation is 0.89%.

For `CCSc1ccccc1C(=O)Nc1ccc2c(c1)OCO2`, the activation is 3.85%.

`CCOC(=O)/C=C/c1ccccc1O`: the activation was 2.77%.

Regarding `CN(c1ccc(O)cc1)c1nc(-c2cccnc2)cs1`, the activation is 11% (active).

For `Cc1cccc(NC(=O)N(Cc2cc3cc(C)cc(C)c3[nH]c2=O)CC2COCCO2)c1` (stereo not drawn), the activation was 11.3% (active).

Consider `O=C(NS(=O)(=O)c1cccs1)[C@H]1O[C@@H](n2ccc(=O)[nH]c2=O)[C@H](O)[C@@H]1O`, for which the activation was 1.66%.

Consider `O=C(Nc1cc(Cl)cc(Cl)c1)OCCN1CCCC12CCC(c1ccccc1)CC2` (stereo not drawn), for which the activation is -0.4%.

As to `CC1=C(N2CCN(c3ncccn3)CC2)CCC1=O`, the activation was 1.9%.

`O=C(NCc1ccccc1)[C@@H]1CCCN1C(=O)[C@@H](NS(=O)(=O)c1ccc(F)cc1F)C1CCCCC1`: the activation was -0.9%.

Take `COC(=O)[C@]12C[C@H](CC(=O)NCc3ccccc3)C(=O)N(Cc3ccccc3)C1=C[C@H](COCc1ccccc1)O[C@@H]2C`: the activation is -0.41%.

Regarding `CCOC(=O)C1CCN(C(=O)c2ccccc2N(C)S(=O)(=O)c2ccccc2)CC1`, the activation was 0.69%.

Consider `O=C(Nc1cccc(Cl)c1N1CCOCC1)c1ccc2c(c1)OCCO2`, for which the activation is -1.47%.

Turning to `COc1cccc(N(C(=O)C2COc3ccccc3O2)C(C(=O)NC2CCCCC2)c2ccc(O)cc2)c1` (stereo not drawn), the activation is 0.49%.

For `O=[N+]([O-])c1ccc2c(c1)C(N1CCOCC1)/C(=C/C1(O)CCCCC1)O2` (stereo not drawn), the activation is -1.36%.

Take `O=C(N/N=C/c1ccc(O)c(O)c1)C1c2ccccc2Oc2ccccc21`: the activation is -0.99%.

With `Cc1[nH]nc2c1C(c1ccc(Br)cc1)NC2=O` (stereo not drawn), the activation is 0.07%.

For `Cc1ccc(NC(=O)CN2CCC(C(N)=O)CC2)cc1[N+](=O)[O-]`, the activation was 0.92%.

Consider `COc1ccc(S(=O)(=O)Nc2ccc3c(c2)C(=O)N([C@H](C)CO)C[C@H](C)[C@@H](CN(C)C)OCCCC[C@H](C)O3)cc1`, for which the activation is -1.86%.

As for `CCCCn1nc(C(=O)N2CCc3ccccc32)c2ccccc2c1=O`, the activation is -0.16%.

With `O=C(Nc1cc(-c2nc3ncccc3o2)ccc1Cl)c1ccco1`, the activation was 2.36%.

Consider `CC(CNC(=O)c1ccc(Br)o1)NC(=O)c1ccc(Br)o1` (stereo not drawn), for which the activation is -3.41%.

Regarding `Cc1cc(C)nc(NC(=O)/C=C/c2ccc(Cl)cc2)n1`, the activation was -0.13%.

Take `COc1ccc(NC(=O)CC2COc3ccccc3O2)c(OC)c1` (stereo not drawn): the activation is 1.72%.

`O=C(COCc1cc(-c2ccc3c(c2)OCO3)on1)N1CCN(c2cccc(Cl)c2)CC1`: the activation is 1.17%.

In the case of `Cc1cccc(NC(=O)c2ccc3ccccc3n2)n1`, the activation was 14.8% (active).

Consider `CC1(C)N=C(N)NC(Nc2ccc(Cl)cc2)=N1`, for which the activation was -2.03%.

With `COC(=O)c1cc2c(c3c4cc(F)ccc4n(S(=O)(=O)c4ccccc4)c13)C(=O)N(Cc1ccccc1OC)C2`, the activation was 0.57%.

As to `Cn1c(=NC(=O)C2CC2)sc2cc(F)cc(F)c21`, the activation is 14% (active).

In the case of `C[C@@H]1ON(C)[C@H]2C[C@H]3c4[nH]c5cccc(-c6ccc7c(c6)OCO7)c5c4CCN3C[C@@H]12`, the activation is -2.08%.

As for `Cc1cccc(NC(=O)Nc2ccc3c(c2)OCO3)n1`, the activation is 14.2% (active).

In the case of `Cc1nn(-c2ccc([N+](=O)[O-])cc2)c(N)c1-c1ccccc1`, the activation is 16.8% (active).

In the case of `CCCCSc1nnc(-c2ccc(C)cc2)o1`, the activation is 8.59%.

For the compound `Cc1ccc(NC(=O)c2cc3ccccc3o2)cc1`, the activation is 15.2% (active).

For `Cc1cc(NCCc2c[nH]c3ccccc23)ccc1Oc1cccnc1`, the activation was -6.96%.

For `COC(=O)C1=C(C)N(Cc2cccc(C(F)(F)F)c2)C(=NCc2ccccc2)NC1c1ccc(Cl)cc1` (stereo not drawn), the activation is 4.18%.

Regarding `Nc1ccccc1-c1nc2ccncc2[nH]1`, the activation is 3.95%.

Regarding `CCOC(=O)c1cccnc1NC(=O)c1ccncc1`, the activation is 2.56%.

`O=S(=O)(c1ccccc1)N1CCC(c2nc3ccccc3o2)CC1`: the activation was -0.98%.

Regarding `FC(F)(F)c1cccc(-c2cc3ccccc3nc2N2CCCC2)c1`, the activation is -1.35%.
